Consider 7 compounds from PubChem BioAssay (NCATS).

Assay [1] can be described thus: qHTS assay for small molecule agonists of retinoid X receptor alpha signaling (AID 588544; calls by dose curve;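 on activation: 0% = DMSO basal wells and 100% = reference agonist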). As to conditions: HEK293T RXRa-UAS-bla, beta-lactamase reporter, 18 h; 530 nm emission. For orientation: In qHTS, concentration-response curves come from the screen itself.
The target of assay [2] is Retinoic acid receptor RXR-alpha (Homo sapiens) (UniProt P19793). The description is as above. As to conditions: HEK293T RXRa-UAS-bla, beta-lactamase reporter, 18 h; series mostly up to 76.7 µM.
The target in assay [3] is Thyroid hormone receptor beta (Homo sapiens) (UniProt P10828). The experiment in a line: qHTS assay for small molecule agonists of thyroid hormone receptor beta signaling (AID 588545; calls by dose curve;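 further: 0% = DMSO only and 100% = 10 nM T3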). To be noted: TR-UAS-bla GripTite HEK 293, beta-lactamase ratio, agonist mode, 18 h, percent of T3 response, DMSO as zero; series mostly up to 76.7 µM. The procedure, abridged:
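TR-UAS-bla-GripTite HEK 293 cells in medium with 2% charcoal/dextran FBS, 0.1 mM NEAA and 1 mM sodium pyruvate were treated with titrated compounds for 18 hrs at 37 C. Beta-lactamase reporter was read with CCF4 dye (ex 405, em 460/530 nm); EC50 from Hill fits.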

Assay [4] has the same target. The experiment in a line: qHTS assay for small molecule antagonists of thyroid hormone receptor beta signaling (AID 588547; active means well fitted inhibition curve with a large enough effect in the signal ratio, with a control signal flat, not every such curve was filed as active; the % refers to the signal ratio;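 further: cells stimulated with 0.4 nM T3 agonist during compound exposure; on the % scale 0 is the no-effect control and ±100 the full control effect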). To be noted: TR-UAS-bla HEK293, beta-lactamase ratio, antagonist mode, 18 h. The procedure, abridged:
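TR-UAS-bla GripTite HEK293 cells in 2% charcoal/dextran FBS medium; compounds 0.59 nM to 92 uM with T3 at 0.4nM final, 18 h at 37 C. Beta-lactamase read by CCF4 fluorescence (460/530 nm); Hill fits gave IC50 and efficacy.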

The target of assay [5] is Voltage-gated inwardly rectifying potassium channel KCNH2 (Homo sapiens) (UniProt Q12809). The experiment in a line: qHTS Assay for Small Molecule Inhibitors of the Human hERG Channel Activity (AID 588834).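 Further: lower thallium flux fluorescence means stronger hERG block; nearly all actives have a fitted effect of over 50% in size.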 Further: potency means the concentration at half of the fitted maximal effect. To be noted: U2OS BacMam hERG, FluxOR thallium flux fluorescence; series mostly up to 92.2 µM. The essentials:
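In hERG-transduced U2OS cells, dye-loaded for 1 hr at room temperature in dark, test compounds incubated 10 min at 37 °C before thallium stimulation. AC50 values derived by Hill modelling of concentration-response.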

Assay [6] is described as follows: qHTS assay for small molecule activators of the p53 signaling pathway (AID 651743; active means well fitted activation curve with a large enough effect in the signal ratio, not every such curve was filed as active; the % refers to the signal ratio; further: % of control where 0% means no effect). To be noted: HCT-116 p53RE-bla, beta-lactamase FRET ratio, 16 h; stronger effect = higher value. The essentials:
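Following 16 hours of compound exposure at 37 C, HCT-116 cells bearing the p53RE-bla reporter were loaded with LiveBLAzer B/G FRET substrate for 2 hours at room temperature and fluorescence intensity was recorded.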

Assay [7] is described as follows: qHTS assay for small molecule activators of the nuclear factor-kappa B (NF-kB) signaling pathway (AID 651749; active means well fitted activation curve with a large enough effect in the signal ratio; the % refers to the signal ratio; further: % of control where 0% means no effect). As to conditions: NF-kB-bla ME-180 cells, beta-lactamase FRET ratio, 16 h; stronger effect = higher value. The essentials: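 In this qHTS format, compounds acting as activators increase NF-kB-driven beta-lactamase in ME-180 cells, measured as disrupted FRET after 16 hr exposure at 37C and 5% CO2.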

The nature of assay [8]: qHTS assay for small molecule disruptors of the mitochondrial membrane potential - 1 hr assay (AID 651754; calls by dose curve; further: on the % scale 0 is the no-effect control and ±100 the full control effect; nearly all actives have a fitted effect of over 35% in size). As to conditions: series mostly up to 92.2 µM. The essentials:
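Mitochondrial potential in living HepG2 cells after 1 hr compound treatment at 37C was read with Mito-MPS dye added for a further 30 min. Red aggregate and green monomer fluorescence were measured; loss of potential leaves dye as cytoplasmic monomers.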

The nature of assay [9]: qHTS assay for small molecule disruptors of the mitochondrial membrane potential - 5 hr assay (AID 651755; calls by dose curve; further: on the % scale 0 is the no-effect control and ±100 the full control effect; nearly all actives have a fitted effect of over 40% in size). To be noted: JC-1-type ratio dye; series mostly up to 92.2 µM. The essentials:
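Read-out: ratiometric Mito-MPS fluorescence, green monomer (ex 490/em 535) vs red mitochondrial aggregate (ex 540/em 590). HepG2 cells treated 5 hr at 37C before 30 min dye loading.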

Assay [10] deals with Tumor necrosis factor (Homo sapiens) (UniProt P01375). The experiment in a line: qHTS assay to identify small molecules that stimulate Tumor Necrosis Factor-alpha (TNF-alpha) secretion (AID 651757; active means well fitted curve in the direction sought with a large enough effect in the signal ratio; the % refers to the signal ratio; further: 0% is about no effect). To be noted: Human cells, HTRF 665/615 ratio; series mostly up to 92.2 µM. The procedure, abridged:
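Secreted TNF-alpha quantified by TR-FRET sandwich of two labeled anti-TNF-alpha antibodies, incubated 3 hr at room temperature. Preceded by 17 hr, 37 C compound treatment of THP-1 cells at 3000 cells/well.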

Assay [11] in a line: qHTS assay for environmental chemicals that activate the Aryl hydrocarbon Receptor (AhR) signaling pathway (AID 651777). Further: nearly all actives have a fitted effect of over 15% in size. Further: potency means the concentration at half of the fitted maximal effect. On activation: % of control where 0% means no effect. As to conditions: 1A2-DRE human hepatoma cells, luciferase, 24 h; activation: stronger effect = higher value. The essentials: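 Stable CYP1A2 promoter/DRE-luciferase human hepatoma line treated 24 hr; One-Glo luminescence, 30 min RT.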
The target of assay [12] is Peroxisome proliferator-activated receptor alpha (Homo sapiens) (UniProt Q07869). Kind of assay: qHTS assay for small molecule agonists of the peroxisome proliferator-activated receptor alpha (PPARalpha) signaling pathway (AID 651778). Further: % of control where 0% means no effect. As to conditions: PathHunter PPARalpha complementation, chemiluminescence, 6 h; stronger effect = higher value. The essentials:
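Enzyme-fragment complementation assay in which ligand-bound PPARalpha translocates and forms an active enzyme that generates chemiluminescence. Cells were plated overnight, exposed to compound for 6 hr at 37 C, and then given detection reagent for 60 min at room temperature.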

In assay [13] the target is Nuclear receptor ROR-gamma (Homo sapiens) (UniProt P51449). Kind of assay: qHTS assay for small molecule antagonists of the retinoid-related orphan receptor gamma (ROR-gamma) signaling pathway (AID 651802).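 Further: luciferase reporter luminescence driven by ROR response element; on the % scale 0 is the no-effect control and ±100 the full control effect; nearly all actives have a fitted effect of over 60% in size.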 As to conditions: ROR-gamma antagonist cell reporter assay; series mostly up to 92.2 µM. The essentials: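 Luminescence (One-Glo, 30 min RT) measured 16 h after compound addition and doxycycline induction at 37C. Reporter: RORE-luciferase under TET-inducible ROR-gamma in CHO cells.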

Assay [14] is described as follows: qHTS assay for small molecule agonists of the antioxidant response element (ARE) signaling pathway measured by Nrf2-dependant transcriptional activity (AID 720636; active means well fitted curve in the direction sought with a large enough effect in the repeat runs; an effect the other way counts as inactive or inconclusive;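 further: HepG2 cells with an ARE-driven luciferase reporter; % of control where 0% means no effect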). To be noted: ARE-luc HepG2, Nrf2 luciferase reporter, 16 h; series mostly up to 92.4 µM. The essentials: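 Reporter gene assay, HepG2 ARE-luc: 16 hr compound, 37 C, 5% CO2; read-out luciferase luminescence.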

Assay [15] in a line: qHTS assay for small molecule antagonists of the retinoid-related orphan receptor gamma (ROR-gamma) signaling pathway - cell viability counter screen (AID 720652; active means well fitted curve in the direction sought with a large enough effect in the repeat runs; an effect the other way counts as inactive or inconclusive;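 further: compound exposure lasted 16 hr before ATP read; on the % scale 0 is the no-effect control and ±100 the full control effect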). As to conditions: RORgamma reporter cell line viability counter screen; series mostly up to 92.2 µM. The procedure, abridged: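 Cytotoxicity counter screen: intracellular ATP (CellTiter-Glo luminescence) measured in the doxycycline-induced CHO RORE-luciferase reporter line after 16 hr compound exposure at 37 C, 5% CO2.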

A short description of assay [16]: qHTS assay for small molecule agonists of the antioxidant response element (ARE) signaling pathway measured by Nrf2-dependant transcriptional activity - cell viability counter screen (AID 720653; active means well fitted curve in the direction sought with a large enough effect in the repeat runs; an effect the other way counts as inactive or inconclusive; further: on the % scale 0 is the no-effect control and ±100 the full control effect). As to conditions: ARE-bla HepG2 viability, CellTiter-Glo ATP luminescence, 16 h; stronger effect = lower value. The procedure, abridged: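 ARE-bla HepG2 cells treated with compounds for 16 h at 37C; this counter screen measures viability as intracellular ATP by CellTiter-Glo luminescence after 30 min at room temperature.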

Assay [17] is described as follows: qHTS assay for small molecule antagonists of retinoid X receptor alpha signaling (AID 588546; active means well fitted inhibition curve with a large enough effect in the signal ratio, with a control signal flat, not every such curve was filed as active; the % refers to the signal ratio;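 further: cells stimulated with 9-cis-retinoic acid as agonist; on the % scale 0 is the no-effect control and ±100 the full control effect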). As to conditions: HEK293T RXRa-UAS-bla, beta-lactamase ratio, antagonist mode; measured here: W530 green channel, cytotoxicity proxy. The essentials: (§1)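 Beta-lactamase reporter inhibition, read as CCF4 fluorescence ratio (ex 405, em 460/530 nm) after 2 h at RT. HEK293T UAS-bla cells, 2500/well, were stimulated with 9-cis-RA at 500 or 100 nM final alongside test compound for 18 h at 37 C.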

Assay [18] addresses Retinoic acid receptor RXR-alpha (Homo sapiens) (UniProt P19793). Described as above. To be noted: HEK293T RXRa-UAS-bla, beta-lactamase ratio, antagonist mode. The essentials: as §1
Assay [19] can be described thus: qHTS assay for small molecule agonists of the antioxidant response element (ARE) signaling pathway (AID 651741; active means well fitted activation curve with a large enough effect in the signal ratio; the % refers to the signal ratio; further: potency means the concentration at half of the fitted maximal effect; on activation: % of control where 0% means no effect). As to conditions: HepG2 ARE-bla reporter, beta-lactamase FRET ratio, 16 h; series mostly up to 96 µM. The procedure, abridged:
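Stably integrated ARE-beta-lactamase reporter HepG2 cells; 16 h compound incubation, 37 C; LiveBLAzer FRET substrate 2 h at room temperature; fluorescence intensity.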

Assay [20] in a line: qHTS assay to identify small molecules that stimulate interleukin-8 (IL-8) secretion (AID 651758; active means well fitted activation curve with a large enough effect in the signal ratio; the % refers to the signal ratio; further: 0% is about no effect). As to conditions: HTRF ratio (665/615); series mostly up to 92.2 µM. The procedure, abridged:
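Compounds are added to THP-1 cells (2000 per well) and left 16 hrs at 37 C. A labeled anti-IL-8 antibody pair is then added, and IL-8 secretion is measured by time-resolved FRET after 1-3 hrs at room temperature.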

The structures appear in SMILES notation. Results filed as inconclusive are left out. Activity calls are given as the source filed them. Unless noted, the call rests on the fitted dose curve; in most records, active means well fitted curve in the direction sought with a large enough effect; inconclusive means small, poorly fitted or top-dose-only effect, or another doubt; inactive means no such curve, though single readings can be large; an effect the other way counts as inactive or inconclusive.

Sequence of Retinoic acid receptor RXR-alpha (Homo sapiens) (P19793 whole entry, looked up): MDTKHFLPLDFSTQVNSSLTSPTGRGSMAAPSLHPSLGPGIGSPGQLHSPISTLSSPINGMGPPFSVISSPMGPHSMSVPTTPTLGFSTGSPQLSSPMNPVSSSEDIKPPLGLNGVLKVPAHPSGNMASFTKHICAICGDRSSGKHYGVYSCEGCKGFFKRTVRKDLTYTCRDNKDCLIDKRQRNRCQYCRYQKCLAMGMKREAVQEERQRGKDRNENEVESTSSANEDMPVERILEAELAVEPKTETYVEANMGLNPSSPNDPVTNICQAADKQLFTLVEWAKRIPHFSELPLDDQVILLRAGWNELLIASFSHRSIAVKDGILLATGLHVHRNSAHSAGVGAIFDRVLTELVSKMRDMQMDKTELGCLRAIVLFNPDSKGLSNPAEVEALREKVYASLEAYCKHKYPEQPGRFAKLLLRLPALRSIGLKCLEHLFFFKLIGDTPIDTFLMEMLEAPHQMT
Sequence of Peroxisome proliferator-activated receptor alpha (Homo sapiens) (Q07869 whole entry, looked up, the tested form may be a part): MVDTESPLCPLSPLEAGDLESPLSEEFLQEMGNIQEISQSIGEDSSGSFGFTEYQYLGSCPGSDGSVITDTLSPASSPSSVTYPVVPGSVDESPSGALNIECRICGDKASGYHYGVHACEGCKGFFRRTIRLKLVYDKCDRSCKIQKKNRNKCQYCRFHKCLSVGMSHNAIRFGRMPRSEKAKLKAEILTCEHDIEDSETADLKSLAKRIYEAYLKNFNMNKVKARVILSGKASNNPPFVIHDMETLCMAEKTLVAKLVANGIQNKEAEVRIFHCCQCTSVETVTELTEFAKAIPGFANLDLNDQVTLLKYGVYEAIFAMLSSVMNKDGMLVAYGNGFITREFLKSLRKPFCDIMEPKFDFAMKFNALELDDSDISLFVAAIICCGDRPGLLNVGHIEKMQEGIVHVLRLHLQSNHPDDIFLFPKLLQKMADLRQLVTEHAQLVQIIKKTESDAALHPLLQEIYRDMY
Sequence of Thyroid hormone receptor beta (Homo sapiens) (P10828 whole entry, looked up): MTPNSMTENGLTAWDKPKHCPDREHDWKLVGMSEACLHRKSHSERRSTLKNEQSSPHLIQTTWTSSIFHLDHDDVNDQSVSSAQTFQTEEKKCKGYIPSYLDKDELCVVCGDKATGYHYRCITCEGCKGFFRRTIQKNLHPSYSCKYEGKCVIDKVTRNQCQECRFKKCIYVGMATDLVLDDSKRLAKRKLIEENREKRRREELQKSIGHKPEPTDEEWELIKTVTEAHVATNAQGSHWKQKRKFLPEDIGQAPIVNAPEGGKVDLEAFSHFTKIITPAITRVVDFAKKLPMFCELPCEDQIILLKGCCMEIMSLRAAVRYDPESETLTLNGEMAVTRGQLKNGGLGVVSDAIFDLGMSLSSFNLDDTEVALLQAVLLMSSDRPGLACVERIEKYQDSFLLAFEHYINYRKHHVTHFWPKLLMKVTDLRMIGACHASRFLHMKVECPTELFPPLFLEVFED
Sequence of Tumor necrosis factor (Homo sapiens) (P01375 whole entry, looked up): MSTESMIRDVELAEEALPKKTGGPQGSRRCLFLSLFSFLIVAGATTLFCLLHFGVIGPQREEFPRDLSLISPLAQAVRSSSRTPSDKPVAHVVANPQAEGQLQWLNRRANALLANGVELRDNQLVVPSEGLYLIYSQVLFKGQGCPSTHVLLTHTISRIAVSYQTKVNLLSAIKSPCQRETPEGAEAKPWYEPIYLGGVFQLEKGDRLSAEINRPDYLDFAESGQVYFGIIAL
Sequence of Nuclear receptor ROR-gamma (Homo sapiens) (P51449 whole entry, looked up): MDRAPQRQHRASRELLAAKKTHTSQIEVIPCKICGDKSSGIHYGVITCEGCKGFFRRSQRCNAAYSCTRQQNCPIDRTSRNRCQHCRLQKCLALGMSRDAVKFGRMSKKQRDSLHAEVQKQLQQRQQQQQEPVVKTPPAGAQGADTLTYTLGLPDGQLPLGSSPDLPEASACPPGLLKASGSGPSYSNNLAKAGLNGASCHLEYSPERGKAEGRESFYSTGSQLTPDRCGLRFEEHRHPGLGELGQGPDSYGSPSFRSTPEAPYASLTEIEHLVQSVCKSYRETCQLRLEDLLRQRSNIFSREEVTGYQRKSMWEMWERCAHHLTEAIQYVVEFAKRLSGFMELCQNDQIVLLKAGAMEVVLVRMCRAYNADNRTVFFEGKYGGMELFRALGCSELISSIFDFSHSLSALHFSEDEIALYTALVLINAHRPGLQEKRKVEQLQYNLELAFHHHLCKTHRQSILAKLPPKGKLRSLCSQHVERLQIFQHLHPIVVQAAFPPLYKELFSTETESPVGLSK
Sequence of Voltage-gated inwardly rectifying potassium channel KCNH2 (Homo sapiens) (Q12809 whole entry, looked up): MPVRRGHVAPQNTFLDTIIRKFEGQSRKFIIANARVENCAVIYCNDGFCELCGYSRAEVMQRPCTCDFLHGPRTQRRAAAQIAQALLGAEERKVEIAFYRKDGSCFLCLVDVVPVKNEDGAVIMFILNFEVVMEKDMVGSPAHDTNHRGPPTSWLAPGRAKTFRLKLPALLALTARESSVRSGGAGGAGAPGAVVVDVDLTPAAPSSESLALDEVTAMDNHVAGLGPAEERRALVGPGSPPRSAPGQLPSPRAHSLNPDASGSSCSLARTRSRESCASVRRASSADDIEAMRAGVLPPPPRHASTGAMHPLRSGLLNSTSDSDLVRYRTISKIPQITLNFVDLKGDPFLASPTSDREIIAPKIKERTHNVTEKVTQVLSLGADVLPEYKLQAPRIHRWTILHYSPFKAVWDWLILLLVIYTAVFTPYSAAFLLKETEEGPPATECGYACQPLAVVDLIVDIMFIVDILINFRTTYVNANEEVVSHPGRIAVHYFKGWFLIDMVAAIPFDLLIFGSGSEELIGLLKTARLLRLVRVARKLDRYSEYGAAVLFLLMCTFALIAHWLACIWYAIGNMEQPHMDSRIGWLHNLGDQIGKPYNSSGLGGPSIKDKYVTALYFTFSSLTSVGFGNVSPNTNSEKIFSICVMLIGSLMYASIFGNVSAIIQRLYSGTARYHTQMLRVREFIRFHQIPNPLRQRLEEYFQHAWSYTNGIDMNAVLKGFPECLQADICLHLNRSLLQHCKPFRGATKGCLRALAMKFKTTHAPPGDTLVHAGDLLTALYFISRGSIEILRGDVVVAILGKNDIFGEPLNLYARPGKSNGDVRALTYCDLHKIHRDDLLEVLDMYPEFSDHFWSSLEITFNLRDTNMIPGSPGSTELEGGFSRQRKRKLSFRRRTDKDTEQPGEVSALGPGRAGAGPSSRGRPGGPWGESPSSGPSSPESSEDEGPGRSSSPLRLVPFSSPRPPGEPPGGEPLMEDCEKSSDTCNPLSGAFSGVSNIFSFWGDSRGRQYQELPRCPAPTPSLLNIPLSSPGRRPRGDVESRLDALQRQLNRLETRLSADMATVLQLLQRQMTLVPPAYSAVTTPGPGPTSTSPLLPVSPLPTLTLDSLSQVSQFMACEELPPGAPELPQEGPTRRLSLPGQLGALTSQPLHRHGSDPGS

In the case of `c1ccc2[nH]cnc2c1`, the max response in assay [1] was -10.3%; in assay [12] it was -1.28% (inactive); in [16], -6.28% (inactive). In addition, the compound was called inactive in assay [2], in assay [3] and in [14]. For the same compound, the activity change % (negative = inhibition) in [4] is 2.62% (inactive). Also, the Potency result in assay [5], in [8], in assay [9], in [10], in assay [13] and in assay [15] was “inactive” in each case. Further, the results for the activation in assay [6], in assay [7] and in assay [11] were 0.533% (inactive), 1.42% (inactive) and 1.2% (inactive), respectively.

Take `Nc1ccc(F)cc1F`: the max response in assay [1] was -10.9%; in [17], -8.47%; in [18], 16.2% (inactive); in assay [12], 7.65% (inactive); in assay [16] it was -3.09% (inactive). The outcome in assay [2] and in assay [14] was inactive. The Potency result in assay [5], in assay [19], in assay [8], in assay [9], in assay [10] and in assay [20] was “inactive” each time. Besides, the Potency result in assay [13] and in [15] was “inactive” each time. For the same compound, the values for the activation in assay [6], in [7] and in assay [11] were -3.46% (inactive), -1.13% (inactive) and -1.74% (inactive), respectively.

With `O=C(O)CNC(=O)c1ccc(CO)o1`, the max response in assay [1] is -18.2%; in [17], 2.84%; in assay [12], -5.12% (inactive); in assay [16], -15.7% (inactive). Moreover, the outcome in assay [2], in assay [3] and in assay [14] was inactive. For the same compound, the activity change % (negative = inhibition) in assay [4] was -8.36% (inactive). For the same compound, the Potency entry in assay [19], in [8], in assay [9], in [10], in assay [13] and in [15] was “inactive” in each case. Further, the activation was 0.936% (inactive) in [7] and -1.34% (inactive) in assay [11].

With `Nc1nc(-c2ccccc2)cs1`, the max response in assay [1] was -6.18%; in assay [17], 7.15%; in [12], 22.8% (inactive); in assay [16], 4.04% (inactive). In addition, the compound was classed as inactive in assay [2]. Also, the Potency in assay [19] is 37.6 µM (active); in [11], 35.5 µM (active). Also, in assay [7], the activation is 0.279% (inactive). For the same compound, the Potency result in assay [8], in assay [9] and in assay [10] was “inactive” throughout.

Turning to `CC(=O)C1(C)CC2=C(CCCC2(C)C)CC1C` (configuration not stated), the max response in [1] was -9.8%; in [17], -2.18%; in assay [12] it was -0.376% (inactive); in assay [16], 5.61% (inactive). Also, the compound was classed as inactive in assay [2] and in assay [14]. In addition, the activity change % (negative = inhibition) in [4] is -1.03% (inactive). Also, the Potency in assay [5] was 15.8 µM (active). Also, the Potency result in assay [19], in assay [10], in assay [13] and in [15] was “inactive” in each case. Besides, the activation in [6] was -2.14% (inactive); in assay [11], -1.01% (inactive).

`Cc1ccccc1Br`: the max response was -14.2% in assay [1]; 1.58% in assay [17]; 1.27% (inactive) in assay [18]; -3.06% (inactive) in [12]; -8.12% (inactive) in assay [16]. Also, the outcome in assay [2] and in assay [14] was inactive. In addition, the Potency entry in [5], in assay [19], in [8], in assay [9], in assay [10] and in assay [13] was “inactive” in each case. In assay [15], the Potency entry was “inactive”. Also, the activation in [7] was -0.604% (inactive).

With `CCOCCOCC`, the max response in assay [1] is -9.35%; in assay [17], -9.02%; in [18], 1.41% (inactive); in [12] it was -2.27% (inactive); in assay [16], 5.13% (inactive). Also, the result in assay [3] and in assay [14] was inactive. In addition, the activity change % (negative = inhibition) in assay [4] is 12.3% (inactive). The Potency result in [5], in [19], in [8], in [9], in [10] and in assay [13] was “inactive” in each case. Besides, in [15], the Potency result is “inactive”. The activation in assay [6] was 0.0371% (inactive); in assay [7] it was -0.436% (inactive).
